Measurements reported in ChEMBL document CHEMBL4513216, “Probing the Open Global Health Chemical Diversity Library for Multistage-Active Starting Points for Next-Generation Antimalarials” (ACS Infect Dis, 2020).
Hit rate of the full screen: of about 69,000 compounds, about 8,600 (12%) showed an effect of 50% or more. This is one part of a sample in which strong results are shown more often than they occur.

Each compound was assayed on Plasmodium berghei (assay: Screen against P. berghei liver stage (PbLuc), transformed with Luciferase, at 10uM). Conditions: tested at 10 uM.
Format: functional, HepG2

Row | Compound | INHIBITION
1 | O=C(NCCn1ccc(-c2ccncc2)n1)C1CC1 | 52.6%
2 | CC(C)(C)n1nc(C(=O)NCC2(C(N)=O)CCOCC2)cc1C1CC1 | 21.7%
3 | COc1cc(-c2nc(C3CC3)nn2-c2ccnc(C)c2)nc(OC)n1 | -10.2%
4 | CC(C)c1nsc(N2CCS(=O)(=O)CC2)n1 | -16.3%
5 | Cc1noc([C@]23COC[C@H]2CN(C(=O)Cc2ccsc2)C3)n1 | 38.5%
6 | CN(C)C(=O)Cn1cc(C(=O)NCCc2ccc(C(F)(F)F)cc2)nn1 | -25.9%
7 | Cn1cc(CN2C[C@H]3CCC[C@@]3(COc3ccccn3)C2)cn1 | 67.5%
8 | Cc1ccc(NC(=O)c2cc3c(=O)n(C)c(=O)n(C)c3nc2C)cc1Cl | -6.83%
9 | Cn1cc(CN2CCc3onc(C(=O)N4CCCC4)c3C2)cn1 | 33.5%
10 | CNc1nc(C2CCCCN2C(=O)C(C)(C)OC)nc2c1CN(C)CC2 (stereo not given) | 38.2%
11 | CC(=O)N(Cc1ccoc1)C1CCCCC1 | -29.5%
12 | Cc1nc(CN2CCCc3cc(OC(F)(F)F)ccc32)oc1C | 37.9%
13 | O=C(CSc1nncs1)N1CCN(Cc2ccc(Cl)s2)CC1 | 2.37%
14 | Cc1ccc(C(=O)NCc2ccnc(N(C)C)c2)c(C)c1 | -29.1%
15 | CCN(C)S(=O)(=O)N1CCC(C(O)c2ccc(F)cc2)CC1 (stereo not given) | 51.1%
16 | N#Cc1ncn(CCC(=O)Nc2cccc(Cl)c2)n1 | 39.5%
17 | CN1C(=O)CC[C@@H]2[C@H]1CCN2S(=O)(=O)Cc1ccccc1 | 61.5%
18 | COc1ccc(-c2cc(C3CCCCCN3S(=O)(=O)N(C)C)on2)cc1 (stereo not given) | 55.2%
19 | COc1nc2c(cc1C(=O)N1CCCOC(Cn3cccn3)C1)CCC2 (stereo not given) | 59.1%
20 | COCC(=O)NCCC(=O)N1CCN(S(=O)(=O)c2cccc(Br)c2)CC1 | 63.8%
21 | Cc1ccc(CCC(=O)N2CCCC(c3cc(C(N)=O)[nH]n3)C2)cc1 (stereo not given) | 48.1%
22 | COc1ccc2cc(C(=O)NCCNc3ccc(C)nn3)[nH]c2c1 | -17.7%
23 | CCN1CCCC1CNC(=O)c1cc(COc2ccccc2F)[nH]n1 (stereo not given) | -11.2%
24 | Cc1sc(C(=O)NS(C)(=O)=O)cc1-c1ccc(F)cc1 | 32.7%
25 | O=C(N1CCCC1)N1Cc2nccn2CC(COc2cccnc2)C1 (stereo not given) | -21.1%
26 | O=c1ccc2c(n1CC1CCOCC1)CCN(Cc1ccoc1)CC2 | 5.41%
27 | Cn1c2ccccc2c2ncn(CCCN3CCOCC3)c(=O)c21 | 29.1%
28 | COc1cccc(-c2n[nH]cc2C(=O)NC(C)CC(=O)O)c1 (stereo not given) | 42.3%

Row | Compound | INHIBITION
29 | CC1CCN(c2ccc3c(-c4ncc(C(=O)O)s4)noc3c2)CC1 | 23.1%
30 | O=C(c1ccc2[nH]cnc2c1)N1CCCC1Cn1cccn1 (stereo not given) | -0.514%
31 | CCn1c(=O)nc(N)c2c(-c3ccc(OC)cc3)csc21 | 23.9%
32 | CCN(CC)[C@@H]1CN(C(=O)c2ccc(C#N)cc2)[C@@H]2CCCO[C@H]12 | 73.6%
33 | Cc1ccc(C(=O)N2CC[C@H](Oc3cccnc3C)[C@@H](O)CC2)s1 | 44.1%
34 | C=C(C)Cn1c(=O)nc(N)c2c(-c3ccc(OC)cc3)csc21 | 33.2%
35 | Cc1cc(CN2CCC(CNS(=O)(=O)c3ccc(Br)s3)CC2)c(C)o1 | 79%
36 | Cc1nc(-c2nnc[nH]2)sc1C(=O)N1CCCC(C(F)(F)F)C1 (stereo not given) | 7.25%
37 | CN(C)CC1(O)CCCN(C(=O)CCc2nc3cccnc3n2C)C1 (stereo not given) | 8.64%
38 | CC(Cn1cncn1)NC(=O)c1cn(Cc2ccccc2F)nn1 (stereo not given) | 68.8%
39 | CCS(=O)(=O)N1CCc2ccc(NC(=O)Nc3ccc(F)cc3F)cc21 | 72.6%
40 | Cn1cc(C2=CCN(CCC(=O)NCc3ccc(Cl)cc3)CC2)cn1 | 33.7%
41 | COc1ccccc1CN1C[C@@H]2CN(Cc3cccnc3)CCO[C@@H]2C1 | 20.1%
42 | COc1ccc2nc(C3CC3)cc(C(=O)NCc3ncnn3C)c2c1 | 10.7%
43 | O=C(C[C@@H]1COC[C@H]2CN(C3CCC3)C[C@@H]12)NCc1cccnc1 | 27.5%
44 | CC(=O)N1CCC(CCc2ccnc(NC(=O)c3ccccn3)c2)CC1 | 21.95%
45 | CC(O)CN1CCN(Cc2coc(-c3ccc(Cl)cc3)n2)CC1 (stereo not given) | 47.1%
46 | CCOC(=O)CNC(=O)c1cccnc1Sc1cc(OC)ccc1OC | 3.58%
47 | CC(Cn1cccn1)NC(=O)N(C)Cc1cnn(C)c1 (stereo not given) | 22.6%
48 | Cc1noc(C)c1CN(Cc1ccccc1)C(C)CN1CCOCC1 (stereo not given) | 37.4%
49 | O=C(CCc1cn[nH]c1)N1C[C@@H](CN2CCCCCC2)[C@@H](CO)C1 | 36.6%
50 | COc1ccccc1CNCCc1cccc(C(N)=O)c1 | 2.22%
51 | CC(C)NC(=O)[C@@H]1CN(C)C[C@]12COc1ccc(F)cc1C2=O | 12.515%
52 | Cc1ccc(NC(=O)NC(C)(C)c2noc(C)n2)cc1 | 13.6%
53 | CCOc1ccc(Cl)cc1NC(=O)N1CCC(n2cncn2)CC1 | 47%
54 | COc1cc(-c2cnnc(NCCCOC(C)C)n2)cc(OC)c1OC | 57.9%
55 | N#Cc1cccnc1N[C@@H]1c2ccccc2C[C@@H]1O | 22.9%
